Assay results taken from PubChem BioAssay AID652057 (Broad Institute, 2013).
The campaign covered roughly 1,400 compounds. About 1,000 (71%) were called active. So high a share suggests a set chosen from earlier hits. Not all results are given here. Potency and affinity values are given separately. Values without a mark were called inactive. The rule behind the calls is not given here.

Assay: inhibitors of HIV Env-driven cell fusion, dose response, cherry-pick (AID 652057)
Details: HeLa-JRFL Env/CEM21 cell fusion, luciferase; series mostly up to 35 µM; activity change, negative = inhibition: at the top concentration

Compound | activity change, negative = inhibition
CCCNC(=O)C[C@H]1C[C@H]2c3cc(NC(=O)CN(C)C)ccc3O[C@H]2[C@H](CO)O1 | -3.46%
c1csc(-c2csc3ncnc(NCCCN4CCOCC4)c23)c1 | -29.8%
Clc1ccc(OCCN2CCN(c3ncnc4sccc34)CC2)cc1 | -19%
Cc1cccc(C)c1NC(=O)N1CCN(c2nc3ccccc3s2)CC1 | -9.77%
C[C@@H]1CN([C@H](C)CO)C(=O)c2cc(NC(=O)Nc3ccccc3)ccc2O[C@@H]1CN(C)S(=O)(=O)c1ccccc1 | 47.9%
Cc1nnc(SC(=O)N2c3ccccc3Sc3ccccc32)s1 | 119%
Cc1ccc(S(=O)(=O)N(C)C[C@@H]2Oc3cc(C#CC4CCCC4)ccc3S(=O)(=O)N([C@H](C)CO)C[C@H]2C)cc1 | -29.5%
O=C(C[C@H]1C[C@H]2c3cc(NC(=O)Cc4ccncc4)ccc3O[C@H]2[C@@H](CO)O1)NCc1ccncc1 | -10.2%
O=C(C[C@@H]1C[C@H]2c3cc(NC(=O)NC4CCCCC4)ccc3O[C@H]2[C@@H](CO)O1)NCc1ccncc1 | 11.5%
O=C(NNC(=O)C(c1ccccc1)c1ccccc1)c1ccccn1 | -5.19%
O=C(COC(=O)c1ncc(Cl)c(Cl)c1Cl)NCc1cccs1 | -16.5%
CN(Cc1cccs1)c1ncnc2sccc12 | -2.6%
COc1ccc(-c2cn3c(C)c(C(=O)Nc4cccc(NC(C)=O)c4)sc3n2)cc1 | 13% [at 16 µM]
O=C1COc2ccc(-c3csc(=Nc4ccc(OC(F)F)cc4)n3CC3CCCO3)cc2N1 (configuration not stated) | -33%
CCc1ccc(-c2nc(CN3CCC(C(=O)NCCc4ccc(OC)c(OC)c4)CC3)c(C)o2)cc1 | 15.1%
CC(NNC(=S)N1CCCCCC1)c1ccc2ccccc2n1 (configuration not stated) | -25.8%
CCN1C(=O)[C@H]2[C@@H](c3ccc(C(F)(F)F)cc3)N[C@]3(CCCN(Cc4ccccc4)C3=O)[C@H]2C1=O | -5.82%
O=C(Cn1ncc2c(=O)oc3ccccc3c21)N1CCC(N2CCCCC2)CC1 | -4.21%
COc1ccc(CCNC(=O)C2CCCN(Cc3nc(-c4cccc(Cl)c4)oc3C)C2)cc1OC (configuration not stated) | -27.2%
C[C@@H]1CN([C@H](C)CO)C(=O)c2cccc(NC(=O)c3ccncc3)c2O[C@@H]1CN(C)Cc1ccc(C(=O)O)cc1 | 5.08%
C[C@@H]1CN([C@H](C)CO)C(=O)c2cccc(NC(=O)c3cnccn3)c2O[C@H]1CN(C)Cc1ccccc1 | -21.7%
CCCNC(=O)C[C@@H]1C[C@H]2c3cc(NC(=O)Cc4ccncc4)ccc3O[C@H]2[C@H](CO)O1 | 45%

Compound | activity change, negative = inhibition
COC(=O)c1ccc(C(=O)NC2CCCc3c2cnn3-c2ccc(C)c(C)c2)cc1 (configuration not stated) | 66.7%
COc1ccccc1N1CCN(Cc2ccc(O)c3ncccc23)CC1 | 30%
CC1CCCN(C(=O)c2ccc(S(=O)(=O)N3CCC(c4nc5ccccc5s4)CC3)cc2)C1 (configuration not stated) | -13.8%
O=C(Nc1ccc(S(=O)(=O)N2CCN(Cc3ccccc3)CC2)cc1)c1cnccn1 | -11.9%
O=C(Cc1ccccc1)N[C@@H]1C=C[C@H](CC(=O)N2CCCCC2)O[C@@H]1CO | 6.07%
COc1ccc(S(=O)(=O)N[C@@H]2C=C[C@H](CC(=O)N3CCC(Cc4ccccc4)CC3)O[C@@H]2CO)cc1 | -5.81%
COc1cccc(S(=O)(=O)N[C@@H]2CC[C@H](CCN)O[C@H]2CO)c1 | 0.746%
COc1cccc(S(=O)(=O)N[C@H]2CC[C@@H](CCN)O[C@@H]2CO)c1 | 30.6% [at 16 µM]
CCCCCn1c(=O)[nH]c2cc(C(=O)N3CCN(Cc4ccc5c(c4)OCO5)CC3)ccc2c1=O | -30.3% [at 16 µM]
CCc1cnc(N2[C@H](C#N)[C@H](c3ccc(C#Cc4ccccc4F)cc3)[C@H]2CO)s1 | -25%
Cc1ccc(C(=O)NCc2ccccn2)cc1S(=O)(=O)N1CCCCC1 | 12.6%
CCCn1c(=S)[nH]c2cc(C(=O)N3CCCC(C(=O)OCC)C3)ccc2c1=O (configuration not stated) | -17.7%
CN(C(=O)c1cccc(NC(=O)Cc2cccc(NC(=O)C3CCCN(C(=O)C4CCC4)C3)c2)c1)C1CCC1 (configuration not stated) | 44.8% [at 16 µM]
COc1ccc(S(=O)(=O)NC[C@@H]2CC[C@H]3[C@H](CN3Cc3cc(F)ccc3F)O2)cc1 | -7%
COCC(C)n1c(-c2ccc3c(c2)NC(=O)CO3)csc1=Nc1ccc(OC(F)F)cc1 (configuration not stated) | -24.6%
C[C@@H]1CN([C@H](C)CO)C(=O)c2cccc(NS(=O)(=O)c3cn(C)cn3)c2O[C@H]1CN(C)C(=O)Nc1ccc(F)cc1 | 8.94%
O=C(N/N=C/c1ccc(-n2ccnc2)cc1)c1cccs1 | 64.2%
Cc1ccc(NC(=O)c2ccc(CN3CCc4ccccc4C3)cc2)cc1 | 33%
O=C(Nc1ccc(S(=O)(=O)N2CCCC2)cc1)c1ccc(CN2CCOCC2)cc1 | -13.4%
C=C(C)CN(CC)c1nc(N)c2c(N)nc3c(c2c1C#N)CC(=O)N3C12CC3CC(CC(C3)C1)C2 | -26.7%
CCc1nc(N2CCCCC2C)c2oc3ccccc3c2n1 (configuration not stated) | -10.6%
CCOc1ccc2c(c1)-c1c(ssc1=S)C(C)(C)N2C(=O)c1ccco1 | 23.5%

Compound | activity change, negative = inhibition
O=C(COC(=O)c1cccc(S(=O)(=O)N2CCOCC2)c1)NCc1ccccc1 | 0.395%
CC(C)OCCCNc1ncnc2c1[nH]c1ccccc12 | -15%
Cc1ccccc1OCCCCn1cnc2ccccc21 | 46.1% [at 15 µM]
COCC(=O)Nc1ccc2c(c1)C(=O)N(C)C[C@@H](OC)[C@H](C)CN(C(C)=O)[C@H](C)CO2 | -9.74%
CCN(CC)CCN(C(=O)c1cc(Cl)sc1Cl)c1nc2cc3c(cc2s1)OCO3 | 35.1%
O=C(Nc1cccc(F)c1)N[C@@H]1CC[C@H](CCNS(=O)(=O)c2cccc(Cl)c2)O[C@@H]1CO | 42.4%
O=C(C[C@H]1C[C@@H]2c3cc(NC(=O)C4CCOCC4)ccc3O[C@@H]2[C@@H](CO)O1)NCc1ccccc1F | 14%
CCS(=O)(=O)N[C@H]1CC[C@@H](CC(=O)NCc2ccc(Cl)cc2)O[C@@H]1CO | 22.3%
COc1cccc(CNC(=O)C[C@@H]2C=C[C@H](NC(=O)C3CCC3)[C@H](CO)O2)c1 | 45.5%
O=C(C[C@@H]1C=C[C@@H](NC(=O)Nc2ccc3c(c2)OCO3)[C@H](CO)O1)NCc1ccc(F)cc1 | -6.97%
COc1ccccc1CNC(=O)C[C@H]1C[C@@H]2c3cc(NC(=O)c4cccnc4)ccc3O[C@@H]2[C@@H](CO)O1 | -4.17%
C[C@@H]1CN([C@H](C)CO)C(=O)c2cccc(NS(=O)(=O)c3ccc(Cl)cc3)c2O[C@H]1CN(C)CC1CCCCC1 | 56.1% [at 30 µM]
COC(=O)c1ccc(NC(=O)c2ccc(CN3CCOCC3)cc2)cc1 | 12.6%
OC1(c2ccc(OC(F)F)cc2)CSC(=Nc2cccnc2)N1C1CC1 (configuration not stated) | -12.4%
Cc1cc(Cl)c(S(=O)(=O)N2CCCC2)cc1OCC(=O)NC1CCCCC1 | -17.4%
CN(C)S(=O)(=O)c1ccc(C(=O)Nc2nc(-c3cccs3)cs2)cc1 | 7.84%
COCCCn1c(-c2ccc(S(=O)(=O)N3CCOCC3)cc2)csc1=Nc1ccccc1 | 3.27%
CCCC(=O)Nc1ccc2c(c1)C(=O)N(C)C[C@@H](OC)[C@@H](C)CN(Cc1nccs1)[C@@H](C)CO2 | -10.4%
COCC(=O)Nc1ccc2c(c1)C(=O)N(C)C[C@@H](OC)[C@@H](C)CN(C)[C@H](C)CO2 | 24.4%
C=CC[n+]1c(-c2ccc(C)cc2)csc1NNC(=O)Nc1ccccc1 | -18.4% [at 16 µM]
NC(=S)c1ccc(OCCCc2ccccc2)cc1 | 19.6%
O=C1c2cccc(OCc3ccc(F)cc3)c2CCN1Cc1ccccc1 | -36.6%

Compound | activity change, negative = inhibition
O=C(C[C@H]1C[C@@H]2c3cc(NC(=O)C4CCC4)ccc3O[C@@H]2[C@@H](CO)O1)NCc1ccc2c(c1)OCO2 | 24.8%
C=CCOc1c(Br)cc(CNc2ccc(NC(=O)C(C)C)c(OC)c2)cc1OC | 15.3%
CC1(C)N=C(N)N=C(N)N1CCCCc1ccccc1 | -26.4%
COc1cc(-c2c(-c3cc(OC)c(OC)c(OC)c3)noc2C)ccc1F | 54.8%
O=C(CNC(=O)c1cccc(-n2cccc2)c1)Nc1ccccc1Br | 5.83%
COc1ccccc1S(=O)(=O)Nc1ccc2c(c1)C(=O)N(C)C[C@@H](OC)[C@@H](C)CN[C@@H](C)CO2 | 11.4%
CCCNC(=O)C[C@H]1C[C@H]2c3cc(NC(=O)CN(C)C)ccc3O[C@H]2[C@@H](CO)O1 | 15.8%
COc1ccc(NC(=O)c2ccc(Cl)c(S(=O)(=O)N3CCc4ccccc4C3)c2)cn1 | -27.9%
O=C(Nc1ccc(F)cc1)Nc1ccc2c(c1)[C@@H]1C[C@H](CC(=O)N3CCCCC3)O[C@@H](CO)[C@@H]1O2 | -5.66%
COc1ccccc1Oc1ccc(S(=O)(=O)NCc2ccccn2)cc1 | -14.1%
O=C(Nc1ccc(Oc2ccccc2)cc1)c1csc([C@H]2C[C@H](O)[C@@H](CO)O2)n1 | -10.4%
COc1ccc(OC)c(-c2cc(C(=O)Nc3c(C)nn(Cc4ccc(Cl)cc4)c3C)no2)c1 | -26%
CCCCS(=O)(=O)N1CCN(C(=O)C(=O)c2cccc(C(F)(F)F)c2)CC1 | 10.8%
CCS(=O)(=O)Nc1ccc2c(c1)C(=O)N(C)C[C@H](OC)[C@@H](C)CN(C(=O)C1CCC1)[C@H](C)CO2 | 12.2%
CN(C)Cc1cn(CC[C@@H]2CC[C@H](N)[C@H](CO)O2)nn1 | 24.1%
Nc1nonc1C(=O)NCCNCc1cc(Br)ccc1OCc1ccccc1F | -12.6%
CN1CCN(C(=O)C[C@H]2C[C@@H]3c4cc(NS(C)(=O)=O)ccc4O[C@@H]3[C@H](CO)O2)CC1 | 9.51%
O=C(Nc1ccc(C(=O)OC2CCCCC2)cc1)c1ccncc1 | 13.6%
CCCCOc1ccc(S(=O)(=O)Nc2cccnc2)cc1 | 6.53%
C[C@H]1CN([C@@H](C)CO)C(=O)c2cccc(NC(=O)c3ccncc3)c2O[C@@H]1CN(C)C(=O)Nc1cccc2ccccc12 | 0.94%
C[C@H](CO)N1C[C@H](C)[C@@H](CN(C)C(=O)Nc2cccc3ccccc23)OCCCC[C@H](C)Oc2ccc(N(C)C)cc2C1=O | -30.6%
